# “And” between values parts separate entries of the source, which are not always exact repeats. Equal entries are not always repeated. Results filed as inconclusive are left out. Where a call stands in place of a potency, no number is given. More than one record can exist for a structure, and the calls need not agree. The source made the active and inactive calls. Unless noted, calls follow the shape of the full dose curve.
# How the values were obtained:
# [1] = Nuclear factor erythroid 2-related factor 2/antioxidant responsive element (Nrf2/ARE) small molecule agonists: qHTS cell viability counter screen in human keratinocytes (AID 1919968; active = well fitted curve in the direction sought with a large enough effect in the repeat runs; an effect the other way counts as inactive or inconclusive; also: nearly all actives have a fitted effect of over 55% in size; also: potency is read from the fitted curve at half-maximal effect)
# Outline: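 Cells of the KeratinoSens line were plated at 1,500 per well and left for 5 h before compound transfer from DMSO stocks. After a 23 h incubation (37 C, 5% CO2), CellTiter-Fluor was added. Signal was taken as fluorescence intensity 1 h later.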
# [2] = Nuclear factor erythroid 2-related factor 2/antioxidant responsive element (Nrf2/ARE) small molecule agonists: luciferase reporter gene qHTS assay in human keratinocytes (AID 1919969); also: nearly all actives have a fitted effect of over 35% in size; also: potency is read from the fitted curve at half-maximal effect
# [3] = target: Gonadotropin-releasing hormone receptor (Homo sapiens) (UniProt P30968); test: Human gonadotropin-releasing hormone receptor (GnRHR) small molecule agonists, calcium flux assay in GnRHR-HEK293 cells (AID 1920063); also: nearly all actives have a fitted effect of over 35% in size
# Outline: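 Compounds dissolved in DMSO are pin-transferred onto dye-loaded GnRHR-HEK293 cells, which were seeded 18 h before at 37 C/5% CO2. Calcium signal is read as fluorescence intensity at 1 s intervals for 3 min.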
# [4] = target: KiSS-1 receptor (Homo sapiens) (UniProt Q969F8); test: Human kisspeptin (KISS1R) small molecule agonists, calcium flux assay in KISS1R-HEK293 cells (AID 1920064; active = well fitted curve in the direction sought with a large enough effect in the repeat runs; an effect the other way counts as inactive or inconclusive)
# Outline: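 Cell line: HEK293, stable human KISS1R. Dye loading 1 h at 37 C after 18 h culture. Read: kinetic fluorescence, 480/540 nm, 3 min at 1 s intervals.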
# [5] = G protein-coupled receptor (GPCR) small molecule agonists, calcium flux assay: HEK293 wild type cell line counter screen (AID 1920065)
# Outline: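 Tox21 10K compounds, 15 concentrations each in triplicate, pin-transferred in DMSO onto dye-loaded cells; kinetic read at 480/540 nm for 3 min, 1 s intervals.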
# [6] = p53 small molecule agonists, cell-based qHTS assay with human liver microsomes (AID 1963577)
# Outline: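 Compounds act here after metabolic activation: human liver microsomes and NADPH, both at 0.5 mg/mL final, were co-added to p53RE-bla cells. Incubation ran 16 h at 37 C, followed by LiveBLAzer detection.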
# [7] = p53 small molecule agonists, cell-based qHTS assay with rat liver microsomes (AID 1963578)
# Outline: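 Read-out is beta-lactamase reporter fluorescence (LiveBLAzer, 2 h, room temperature, dark) in p53RE-bla cells treated 16 h at 37 C with compound, rat liver microsomes and NADPH, both 0.5 mg/mL final.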
# [8] = p53 small molecule agonists, cell-based qHTS assay with human liver microsomes: qHTS cell viability counter screen (AID 1963579); also: nearly all actives have a fitted effect of over 45% in size; also: potency is read from the fitted curve at half-maximal effect
# Outline: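 Cells carrying the p53 response-element beta-lactamase reporter are treated for 16 h at 37 C with test compounds in the presence of human liver microsomes and NADPH (both 0.5 mg/mL final); ATP-based CellTiter-Glo luminescence then reports viability.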
# [9] = p53 small molecule agonists, cell-based qHTS assay with rat liver microsomes: qHTS cell viability counter screen (AID 1963580); also: nearly all actives have a fitted effect of over 45% in size
# Outline: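 Cytotoxicity counter screen: intracellular ATP read by CellTiter-Glo luminescence in the p53 reporter wells. HCT-116 p53RE-bla cells were treated for 16 h at 37 C alongside rat liver microsomes and NADPH, each 0.5 mg/mL final.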
# [10] = p53 small molecule agonists, cell-based qHTS assay: qHTS cell viability counter screen (AID 1963581); also: nearly all actives have a fitted effect of over 45% in size
# Outline: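 ATP content measured by luminescence in HCT-116 p53RE-bla cells treated 16 h at 37 C, same wells as the reporter screen.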
# [11] = p53 small molecule agonists, cell-based qHTS assay (AID 1963582; active = well fitted activation curve with a large enough effect in the signal ratio in the repeat runs, not every such curve was filed as active; the % refers to the signal ratio)
# Outline: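 16 h compound exposure (37 C) of p53 response element–bla cells, preceded by 5 h recovery at 37 C/5% CO2; read-out via LiveBLAzer B/G FRET substrate, 2 h RT, fluorescence intensity.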
# [12] = target: 5-hydroxytryptamine receptor 2A (Homo sapiens) (UniProt P28223); test: 5-hydroxytryptamine receptor 2A (HTR2A) small molecule antagonists, cell-based qHTS assay (AID 1963586); also: nearly all actives have a fitted effect of over 45% in size; also: potency is read from the fitted curve at half-maximal effect
# Outline: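 CHO cells stably expressing human HTR2A were plated for 18 h at 37 C, then loaded with calcium dye for 1 h. Compounds were preincubated 5 min at room temperature before DOI (4 nM solution) was added. Kinetic fluorescence was read for 3 min.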
# [13] = target: 5-hydroxytryptamine receptor 2A (Homo sapiens) (UniProt P28223); test: 5-hydroxytryptamine receptor 2A (HTR2A) small molecule agonists, cell-based qHTS assay (AID 1963587); also: nearly all actives have a fitted effect of over 30% in size
# Outline: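 Kinetic calcium-flux fluorescence (2 min, 1 sec intervals) after compound addition in agonist mode. HTR2A-CHO cells were cultured 18 h, then dye-loaded 1 h at 37 C.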
# [14] = target: Muscarinic acetylcholine receptor M1 (Homo sapiens) (UniProt P11229); test: Cholinergic receptor muscarinic 1 (CHRM1) small molecule antagonists, cell-based qHTS assay (AID 1963588); also: nearly all actives have a fitted effect of over 40% in size; also: potency is read from the fitted curve at half-maximal effect
# Outline: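 Compounds were tested at 15 concentrations in three independent runs. Dye-loaded CHRM1-CHO cells were exposed 5 min at room temperature before stimulation by acetylcholine added at 50nM. Intracellular calcium was read kinetically on FDSS for 3 min.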
# [15] = target: Muscarinic acetylcholine receptor M1 (Homo sapiens) (UniProt P11229); test: Cholinergic receptor muscarinic 1 (CHRM1) small molecule agonists, cell-based qHTS assay (AID 1963589); also: nearly all actives have a fitted effect of over 35% in size
# Outline: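 Homogeneous fluorescence calcium flux, agonist mode. Human M1-expressing CHO cells; compound dosed at 15 concentrations, three independent runs; signal sampled every 1 sec.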
# [16] = cAMP Responsive Elements (CRE) small molecule agonists, cell-based qHTS assay (AID 1963590)
# Outline: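 HEK 293T cells stably bearing CRE-bla were plated at 2,000 cells per well and rested 18 h. Compounds, positive controls or DMSO were added for 3 h at 37 C. LiveBLAzer B/G substrate was then loaded for 2 h at room temperature.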
# [17] = cAMP Responsive Elements (CRE) small molecule antagonists, cell-based qHTS assay (AID 1963591; active = well fitted inhibition curve with a large enough effect in the signal ratio in the repeat runs, not every such curve was filed as active; the % refers to the signal ratio)
# Outline: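 First, CRE-bla HEK293T cells settled 18 h at 37 C. Next, compound and 0.25 uM final NKH477 were applied for 3 h. Last, LiveBLAzer B/G substrate was loaded for 2 h at room temperature.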
# [18] = target: Beta-2 adrenergic receptor (Homo sapiens) (UniProt P07550); test: Adrenergic beta2 receptor (ADRB2) small molecule antagonists, cell-based qHTS assay (AID 1963592); also: series mostly up to about 92 µM; nearly all actives have a fitted effect of over 50% in size
# Outline: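 Assay format: CHO-ADRB2 cells, 18-20hr seeding at 37C/5% CO2, then compound plus 1nM isoproterenol agonist mix for 0.5hr RT. Homogeneous time-resolved fluorescence cAMP detection after 1hr, expressed as 665/615 nm ratio.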
# [19] = target: D(2) dopamine receptor (Homo sapiens) (UniProt P14416); test: Dopamine D2 receptor (DRD2) small molecule agonists, cell-based qHTS assay (AID 1963594); also: nearly all actives have a fitted effect of over 35% in size
# Outline: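 cAMP accumulation in DRD2-HEK293 cells measured by HTRF after 1 h detection; compounds added 10 min before NKH477 (200nM […]) forskolin-analogue stimulation, 30 min at room temperature, with Ro20-1724 present at 0.1 mM final.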
# [20] = target: D(2) dopamine receptor (Homo sapiens) (UniProt P14416); test: Dopamine D2 receptor (DRD2) small molecule antagonists, cell-based qHTS assay (AID 1963595; active = well fitted inhibition curve with a large enough effect in the signal ratio in the repeat runs, with a control signal flat; the % refers to the signal ratio)
# Outline: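 HEK293 cells stably expressing DRD2 were preincubated with 0.1 mM Ro20-1724, then with compound for 10 min at room temperature. Cells were stimulated with 200 nM NKH477 plus 12 nM quinpirole for 30 min, and cAMP was read by HTRF.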
# Gonadotropin-releasing hormone receptor (Homo sapiens), sequence (P30968 whole entry, looked up): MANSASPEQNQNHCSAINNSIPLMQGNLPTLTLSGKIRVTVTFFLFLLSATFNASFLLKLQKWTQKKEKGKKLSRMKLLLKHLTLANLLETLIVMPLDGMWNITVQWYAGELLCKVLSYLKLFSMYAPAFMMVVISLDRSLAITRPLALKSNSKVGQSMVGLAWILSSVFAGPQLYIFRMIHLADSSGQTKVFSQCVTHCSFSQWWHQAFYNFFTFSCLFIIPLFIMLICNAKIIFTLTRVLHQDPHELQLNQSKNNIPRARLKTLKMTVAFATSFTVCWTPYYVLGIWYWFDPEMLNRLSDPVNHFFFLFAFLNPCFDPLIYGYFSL
# KiSS-1 receptor (Homo sapiens), sequence (Q969F8 whole entry, looked up): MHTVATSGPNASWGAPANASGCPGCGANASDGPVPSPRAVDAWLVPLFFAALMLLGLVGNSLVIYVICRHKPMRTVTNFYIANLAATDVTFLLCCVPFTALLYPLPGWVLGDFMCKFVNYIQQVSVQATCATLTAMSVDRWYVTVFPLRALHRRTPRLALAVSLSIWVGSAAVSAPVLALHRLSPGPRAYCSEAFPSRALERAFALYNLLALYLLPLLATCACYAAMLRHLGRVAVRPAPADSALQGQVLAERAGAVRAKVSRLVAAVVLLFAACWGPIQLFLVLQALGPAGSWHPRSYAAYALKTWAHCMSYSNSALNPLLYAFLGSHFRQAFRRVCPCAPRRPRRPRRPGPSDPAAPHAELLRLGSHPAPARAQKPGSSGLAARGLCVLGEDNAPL
# D(2) dopamine receptor (Homo sapiens), sequence (P14416 whole entry, looked up): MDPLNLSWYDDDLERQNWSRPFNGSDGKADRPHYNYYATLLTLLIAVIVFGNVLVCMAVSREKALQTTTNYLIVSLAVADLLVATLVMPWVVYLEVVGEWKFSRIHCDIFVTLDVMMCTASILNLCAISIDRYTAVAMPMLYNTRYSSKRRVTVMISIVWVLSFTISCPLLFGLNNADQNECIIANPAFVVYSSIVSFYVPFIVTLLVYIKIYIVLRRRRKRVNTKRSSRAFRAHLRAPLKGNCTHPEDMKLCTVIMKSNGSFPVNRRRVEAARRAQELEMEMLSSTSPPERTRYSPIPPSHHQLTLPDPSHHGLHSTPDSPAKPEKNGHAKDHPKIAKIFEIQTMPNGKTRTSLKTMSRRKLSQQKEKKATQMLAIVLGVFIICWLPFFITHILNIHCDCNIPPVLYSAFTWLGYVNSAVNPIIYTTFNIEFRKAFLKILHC
# Beta-2 adrenergic receptor (Homo sapiens), sequence (P07550 whole entry, looked up): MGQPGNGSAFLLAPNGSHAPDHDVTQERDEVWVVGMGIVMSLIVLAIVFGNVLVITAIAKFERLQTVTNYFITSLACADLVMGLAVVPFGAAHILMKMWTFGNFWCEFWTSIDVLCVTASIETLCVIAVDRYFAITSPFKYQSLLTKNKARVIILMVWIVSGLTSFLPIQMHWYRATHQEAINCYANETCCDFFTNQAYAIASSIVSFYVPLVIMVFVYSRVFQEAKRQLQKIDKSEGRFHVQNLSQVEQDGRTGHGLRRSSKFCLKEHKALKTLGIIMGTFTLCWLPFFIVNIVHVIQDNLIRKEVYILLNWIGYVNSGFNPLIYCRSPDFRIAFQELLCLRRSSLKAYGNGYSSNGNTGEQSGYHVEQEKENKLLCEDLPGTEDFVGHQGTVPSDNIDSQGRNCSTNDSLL
# Muscarinic acetylcholine receptor M1 (Homo sapiens), sequence (P11229 whole entry, looked up): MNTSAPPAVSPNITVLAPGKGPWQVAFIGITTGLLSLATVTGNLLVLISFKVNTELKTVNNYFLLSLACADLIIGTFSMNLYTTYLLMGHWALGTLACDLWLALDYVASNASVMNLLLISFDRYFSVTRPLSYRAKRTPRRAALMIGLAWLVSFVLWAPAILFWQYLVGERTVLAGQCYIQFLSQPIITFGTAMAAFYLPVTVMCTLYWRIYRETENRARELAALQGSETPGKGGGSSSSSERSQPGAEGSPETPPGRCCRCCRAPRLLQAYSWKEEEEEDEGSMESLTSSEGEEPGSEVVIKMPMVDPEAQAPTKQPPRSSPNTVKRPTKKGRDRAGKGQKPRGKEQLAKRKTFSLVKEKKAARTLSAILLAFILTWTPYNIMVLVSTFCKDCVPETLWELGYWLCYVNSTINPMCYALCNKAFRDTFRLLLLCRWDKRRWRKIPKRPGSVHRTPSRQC
# 5-hydroxytryptamine receptor 2A (Homo sapiens), sequence (P28223 whole entry, looked up): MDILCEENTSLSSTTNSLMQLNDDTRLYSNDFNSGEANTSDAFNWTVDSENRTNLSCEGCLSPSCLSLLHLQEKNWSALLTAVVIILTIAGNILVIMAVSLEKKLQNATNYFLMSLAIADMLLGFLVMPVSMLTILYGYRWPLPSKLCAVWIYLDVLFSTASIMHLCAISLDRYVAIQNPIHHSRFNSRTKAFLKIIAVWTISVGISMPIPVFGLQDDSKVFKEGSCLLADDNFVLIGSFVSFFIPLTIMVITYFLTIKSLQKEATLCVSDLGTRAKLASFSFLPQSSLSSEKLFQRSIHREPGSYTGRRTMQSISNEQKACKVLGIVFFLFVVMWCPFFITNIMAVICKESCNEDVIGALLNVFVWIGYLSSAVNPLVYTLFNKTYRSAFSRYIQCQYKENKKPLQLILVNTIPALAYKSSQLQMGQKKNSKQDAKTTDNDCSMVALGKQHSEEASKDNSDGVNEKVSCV
SMILES,Potency [1],Potency [2],Potency [3],Potency [4],Potency [5],Potency [6],Potency [7],Potency [8],Potency [9],Potency [10],Potency [11],Potency [12],Potency [13],Potency [14],Potency [15],Potency [16],Potency [17],Potency [18],Potency [19],Potency [20]
O=C(CCl)CCl,50.3 µM (active) and 54.5 µM (active),28.3 µM (active) and 27.3 µM (active),inactive,inactive,inactive,inactive,inactive,inactive,inactive,inactive,inactive,inactive,inactive,inactive,inactive,inactive,inactive,inactive,inactive,inactive
ClCc1ccccn1,inactive,inactive,inactive,inactive,inactive,inactive,inactive,inactive,inactive,inactive,inactive,inactive,inactive,inactive,inactive,inactive,inactive,inactive,inactive,inactive
CCCCCCC1CCOC1=O (stereo not given),inactive,inactive,inactive,inactive,inactive,inactive,inactive,inactive,inactive,inactive,inactive,inactive,inactive,inactive,inactive,inactive,inactive,inactive,inactive,inactive
NC1(c2ccccc2)CCCCC1,inactive,inactive,inactive,inactive,inactive,inactive,inactive,inactive,inactive,inactive,inactive,inactive,inactive,inactive,inactive,inactive,inactive,,inactive,inactive
CC(C)C1(C)N=C(c2ncccc2C(=O)O)NC1=O (stereo not given),inactive,inactive,inactive,inactive,inactive,inactive,inactive,inactive,inactive,inactive,inactive,inactive,inactive,inactive,inactive,inactive,inactive,,inactive,inactive
CC(C)c1ccc(CO)cc1,inactive,inactive,inactive,inactive,inactive,inactive,inactive,inactive,inactive,inactive,inactive,inactive,inactive,inactive,inactive,inactive,inactive,inactive,inactive,inactive
CN=C=O,inactive,inactive,inactive,inactive,inactive,inactive,inactive,inactive,inactive,inactive,inactive,inactive,inactive,inactive,inactive,inactive,inactive,inactive,inactive,inactive
CC1(C)[C@H](C(=O)O[C@H](C#N)c2cccc(Oc3ccccc3)c2)[C@@H]1C=C(Br)Br,inactive,inactive,inactive,inactive,inactive,inactive,inactive,inactive,inactive,inactive,inactive,inactive,inactive,inactive,inactive,inactive,inactive,inactive,inactive,inactive
CCCCOC(=O)c1ccccc1C(=O)OCc1ccccc1,inactive,inactive and 68.6 µM (active),inactive,inactive,inactive,inactive,inactive,inactive and 646 nM (active),inactive,inactive,inactive,inactive and 5.9 nM (active),inactive,inactive,inactive,inactive,inactive,inactive,inactive,inactive
NNC(=O)c1ccccc1,inactive,56 µM (active),inactive,inactive,inactive,inactive,inactive,41.9 µM (active),inactive,inactive,inactive,inactive,inactive,inactive,inactive,inactive,inactive,,inactive,inactive
ClCCOCOCCCl,inactive,inactive,inactive,inactive,inactive,inactive,inactive,inactive,inactive,inactive,inactive,inactive,inactive,inactive,inactive,inactive,inactive,inactive,inactive,inactive
CCCCCCCCn1cc[n+](C)c1,inactive,inactive,inactive,inactive,inactive,inactive,inactive,inactive,inactive,inactive,inactive,inactive,inactive,9.41 µM (active) and 3.78 µM (active) and inactive,inactive,inactive,inactive,,inactive,inactive
O=C(Cl)/C=C/C(=O)Cl,inactive,inactive,inactive,inactive,inactive,inactive,inactive,inactive,inactive,inactive,inactive,inactive,inactive,1.1 nM (active),inactive,inactive,inactive,inactive,,inactive
CC(C)(C1CCC(O)CC1)C1CCC(O)CC1 (stereo not given),inactive,inactive,inactive,inactive,inactive,inactive,inactive,inactive,inactive,inactive,inactive,inactive,inactive,inactive,inactive,inactive,inactive,inactive,inactive,inactive
O=C(NCc1cccnc1)Nc1ccc([N+](=O)[O-])cc1,inactive,inactive,inactive,inactive,inactive,inactive,inactive,inactive,inactive,inactive,inactive,3.75 µM (active),inactive,inactive,inactive,inactive,inactive,inactive,inactive,inactive

# Reference: PubChem BioAssay (Tox21)
